# Assay results: PubChem BioAssay
# Active and inactive are the calls of the source.
# Tests used:
# [1] = anti-His antibody binders, primary screen, artefact control for SMM control protein annotation, biochemical, small-molecule microarray, 635 nm fluorescence (AID 1128); details: anti-His Alexa647 antibody binding, higher = more signal;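 note: score merges feature fluorescence with signal-to-noise for each printed compound spot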
# [2] = test system: Human papillomavirus type 1a E7 protein (residues 1-88); experiment: HPV1a E7 small-molecule binders, primary screen, biochemical, small-molecule microarray, residues 1-88, 635 nm (AID 1129); details: small-molecule microarray binding, fluorescence 635 nm; higher = more signal
# [3] = molecular target: Focal adhesion kinase 1 (Homo sapiens) (UniProt Q05397); experiment: small-molecule microarray binders of FAK, primary screen, biochemical, 635/667 nm fluorescence, BSA, DTT (AID 1130); details: PTK2 binding, 635 nm fluorescence, higher = more signal;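 note: composite of spot emission at 667 nm and signal to noise over triplicate slides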
# [4] = test system: Fibrinogen (Alexa647-labelled); experiment: fibrinogen binders on compound microarrays, profiling panel, artefact control for SMM control-protein annotation, biochemical, small-molecule microarray, 635/667 nm fluorescence (AID 1131); details: fibrinogen-A647 binding fluorescence, higher = more signal;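 note: z-score merges 667 nm fluorescence with per-spot signal-to-noise over triplicate slides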
# [5] = molecular target: Follistatin (Homo sapiens) (UniProt P19883); experiment: follistatin binders on small-molecule microarrays, primary screen, biochemical, small-molecule microarray, 635/667 nm fluorescence (AID 1132); details: FST binding, 635 nm fluorescence, higher = more signal
# [6] = molecular target: Fibroblast growth factor 2 (Homo sapiens) (UniProt P09038); experiment: FGF2 binders on small-molecule microarrays, primary screen, biochemical, small-molecule microarray, 635/667 nm fluorescence (AID 1133); details: small-molecule microarray binding, FGF2, fluorescence 635/667; higher = more signal
# [7] = mitochondrial membrane potential change in A549 cells, profiling panel, cell-based, JC-1 fluorescence, basal, 24 h, 100 nL (AID 1138); details: higher = more signal;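 note: A549 lung adenocarcinoma cells under basal conditions with no added stimulus; test concentration not given here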
# Lefty1 = Lefty1 binders on small-molecule microarrays, primary screen, biochemical, small-molecule microarray, 635/667 nm fluorescence (AID 1139); details: small-molecule microarray binding, fluorescence 635/667; higher = more signal
# [8] = test system: wheat germ agglutinin (Triticum aestivum), Alexa647-labelled; experiment: wheat germ agglutinin binders on compound microarrays, profiling panel, artefact control for SMM control-protein annotation, biochemical, small-molecule microarray, 635/667 nm fluorescence (AID 1140); details: WGA-A647 binding, 635 nm fluorescence, higher = more signal;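 note: score merges 667 nm feature emission with signal to noise over triplicate slides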
# [9] = molecular target: Luciferin 4-monooxygenase (Photinus pyralis) (UniProt P08659); experiment: firefly luciferase enzyme inhibitors, primary screen, biochemical, luminescence, purified enzyme, 2006 set (AID 1141); details: SteadyGlo luminescence, 30 min, higher = more signal, called active from +8 up or from −8 down;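 note: cell-free assay with purified firefly luciferase at 100 ng per well in PBS; test concentration not given here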
# [10] = test system: Wnt5a (protein binding on small-molecule microarray); experiment: Wnt5a binders on small-molecule microarray, primary screen, biophysical, 635/667 nm fluorescence (AID 1142); details: 635 nm fluorescence, higher = more signal;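 note: fluorescence read at 667 nm with signal to noise per printed feature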
# [11] = cell viability in Huh7 cells, primary screen, cytotoxicity control for HCV replication inhibitor project, CellTiter-Glo luminescence, basal, 48 h (AID 1143); details: Huh7 HCV replicon, higher = more signal, called active from +8 up or from −8 down;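 note: Huh7 hepatoma cells carrying a hepatitis C replication reporter with no stimulus; test concentration not given here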
# [12] = CREB reporter modulators without forskolin, primary screen, cell-based, PC12, CRE-LacZ reporter, unstimulated (AID 1145); details: no forskolin, luminescence, 4.5 h, higher = more signal, called active from +8 up or from −8 down
# [13] = CREB reporter modulators under forskolin, primary screen, cell-based, PC12, CRE-LacZ reporter, forskolin-stimulated (AID 1146); details: luminescence, 4.5 h, higher = more signal, called active from +8 up or from −8 down;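 note: PC12 cells with 6xCRE LacZ reporter stimulated by forskolin 10 µM; beta-galactosidase reporter signal reflecting CREB driven transcription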
# [14] = molecular target: Streptavidin (Streptomyces avidinii) (UniProt P22629); experiment: streptavidin binders on small-molecule microarray, primary screen, artefact control for SMM compound annotation, biophysical, 635/667 nm fluorescence (AID 1147); details: streptavidin binding, higher = more signal;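 note: signal reflects streptavidin binding to arrayed compounds as a control protein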
# [15] = small-molecule binders of probe aInhba, primary screen, biochemical, small-molecule microarray, 635/667 nm fluorescence (AID 1148); details: higher = more signal;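 note: score merges 667nm spot fluorescence with signal-to-noise for antibody binding to printed compounds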
# Torsin-1A (Homo sapiens) [16] = molecular target: Torsin-1A (Homo sapiens) (UniProt O14656); experiment: torsin A binders from cell lysate, primary screen, small-molecule microarray, wild-type, 635/667 nm (AID 1149); details: COS7 hTOR1A-WT lysate, 635 nm fluorescence, higher = more signal
# Torsin-1A (Homo sapiens) [17] = molecular target: Torsin-1A (Homo sapiens) (UniProt O14656); experiment: small-molecule binders of mutant TOR1A in lysate, primary screen, cell lysate, small-molecule microarray, COS7 lysate, 635/667 nm fluorescence (AID 1150); details: COS7 hTOR1A mutant lysate, 635 nm fluorescence, higher = more signal;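 note: score pools 667 nm emission and signal to noise measuring lysate protein binding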
# [18] = test system: Sonic hedgehog protein (Shh); experiment: small-molecule binders of Shh protein, primary screen, biochemical, small-molecule microarray, 635/667 nm fluorescence (AID 1151); details: small-molecule microarray binding, 635 nm fluorescence; higher = more signal;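 note: Shh protein binding to compounds spotted on small-molecule microarray slides; score combines spot fluorescence intensity with signal-to-noise across triplicate slides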
# Chain of Fibroblast growth factor 2 (Homo sapiens) (P09038 whole entry, looked up): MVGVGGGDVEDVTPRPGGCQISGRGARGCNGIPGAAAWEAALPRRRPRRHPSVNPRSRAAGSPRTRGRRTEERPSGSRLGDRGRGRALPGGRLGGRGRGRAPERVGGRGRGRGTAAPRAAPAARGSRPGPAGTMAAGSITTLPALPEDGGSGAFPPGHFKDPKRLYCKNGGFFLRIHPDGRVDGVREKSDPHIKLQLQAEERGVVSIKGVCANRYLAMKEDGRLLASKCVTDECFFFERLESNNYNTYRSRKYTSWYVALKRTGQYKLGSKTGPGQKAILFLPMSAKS
# Chain of Focal adhesion kinase 1 (Homo sapiens) (Q05397 whole entry, looked up): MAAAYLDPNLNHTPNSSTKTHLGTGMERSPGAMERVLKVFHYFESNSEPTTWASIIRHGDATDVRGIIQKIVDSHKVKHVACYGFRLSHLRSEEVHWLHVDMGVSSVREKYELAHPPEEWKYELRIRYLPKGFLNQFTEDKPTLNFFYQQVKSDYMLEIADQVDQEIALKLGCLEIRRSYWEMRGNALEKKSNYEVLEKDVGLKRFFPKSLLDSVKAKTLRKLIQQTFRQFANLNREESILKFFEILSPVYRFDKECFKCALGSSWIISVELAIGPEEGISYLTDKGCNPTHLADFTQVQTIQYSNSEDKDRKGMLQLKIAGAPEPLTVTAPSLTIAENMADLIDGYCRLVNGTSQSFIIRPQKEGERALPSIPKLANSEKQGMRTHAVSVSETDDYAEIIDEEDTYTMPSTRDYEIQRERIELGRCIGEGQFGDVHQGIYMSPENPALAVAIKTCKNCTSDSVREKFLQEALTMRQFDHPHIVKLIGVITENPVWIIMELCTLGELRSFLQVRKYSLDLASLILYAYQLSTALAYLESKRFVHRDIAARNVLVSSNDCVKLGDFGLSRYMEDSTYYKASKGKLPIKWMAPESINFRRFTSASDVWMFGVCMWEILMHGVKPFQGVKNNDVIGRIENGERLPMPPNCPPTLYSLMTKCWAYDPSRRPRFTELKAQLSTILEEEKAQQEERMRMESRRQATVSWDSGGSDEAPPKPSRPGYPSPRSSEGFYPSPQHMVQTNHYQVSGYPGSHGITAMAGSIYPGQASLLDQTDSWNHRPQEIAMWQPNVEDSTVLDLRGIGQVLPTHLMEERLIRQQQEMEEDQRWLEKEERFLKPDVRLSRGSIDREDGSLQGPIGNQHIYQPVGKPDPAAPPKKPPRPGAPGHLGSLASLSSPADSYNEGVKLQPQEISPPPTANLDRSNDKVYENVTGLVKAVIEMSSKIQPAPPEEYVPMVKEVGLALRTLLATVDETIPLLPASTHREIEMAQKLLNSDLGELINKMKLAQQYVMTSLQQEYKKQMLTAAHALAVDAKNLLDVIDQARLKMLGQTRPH
# Chain of Follistatin (Homo sapiens) (P19883 whole entry, looked up): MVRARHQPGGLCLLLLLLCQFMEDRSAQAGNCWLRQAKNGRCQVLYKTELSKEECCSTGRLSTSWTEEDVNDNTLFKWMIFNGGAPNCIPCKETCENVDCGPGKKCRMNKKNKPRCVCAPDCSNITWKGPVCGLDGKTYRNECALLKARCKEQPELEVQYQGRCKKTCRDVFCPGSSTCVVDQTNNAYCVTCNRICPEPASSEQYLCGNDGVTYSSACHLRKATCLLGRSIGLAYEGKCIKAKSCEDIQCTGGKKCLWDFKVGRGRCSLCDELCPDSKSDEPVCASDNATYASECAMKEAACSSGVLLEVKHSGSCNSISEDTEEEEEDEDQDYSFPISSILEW
# Chain of Torsin-1A (Homo sapiens) (O14656 whole entry, looked up): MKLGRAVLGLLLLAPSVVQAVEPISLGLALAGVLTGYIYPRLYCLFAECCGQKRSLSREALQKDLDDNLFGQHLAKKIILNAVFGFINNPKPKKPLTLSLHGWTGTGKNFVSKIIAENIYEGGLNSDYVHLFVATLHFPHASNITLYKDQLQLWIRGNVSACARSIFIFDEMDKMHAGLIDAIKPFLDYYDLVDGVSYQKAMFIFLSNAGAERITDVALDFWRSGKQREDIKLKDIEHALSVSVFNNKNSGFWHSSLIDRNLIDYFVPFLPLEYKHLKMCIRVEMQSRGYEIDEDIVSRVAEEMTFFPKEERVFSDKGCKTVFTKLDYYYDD
# Chain of Luciferin 4-monooxygenase (Photinus pyralis) (P08659 whole entry, looked up): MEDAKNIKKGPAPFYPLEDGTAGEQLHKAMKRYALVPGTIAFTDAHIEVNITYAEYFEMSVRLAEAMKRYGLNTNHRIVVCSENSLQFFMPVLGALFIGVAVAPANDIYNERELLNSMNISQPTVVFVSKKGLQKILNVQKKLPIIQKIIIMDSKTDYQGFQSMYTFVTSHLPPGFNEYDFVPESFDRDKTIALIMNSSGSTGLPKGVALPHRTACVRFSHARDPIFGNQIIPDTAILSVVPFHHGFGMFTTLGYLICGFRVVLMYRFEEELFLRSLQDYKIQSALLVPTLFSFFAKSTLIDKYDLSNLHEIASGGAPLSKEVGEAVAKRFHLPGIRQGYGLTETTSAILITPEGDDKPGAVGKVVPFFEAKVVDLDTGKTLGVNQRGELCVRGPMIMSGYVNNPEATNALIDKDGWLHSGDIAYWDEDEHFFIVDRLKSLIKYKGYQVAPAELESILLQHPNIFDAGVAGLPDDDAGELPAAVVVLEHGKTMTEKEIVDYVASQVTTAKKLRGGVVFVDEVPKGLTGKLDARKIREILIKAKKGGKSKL
# Chain of Streptavidin (Streptomyces avidinii) (P22629 whole entry, looked up): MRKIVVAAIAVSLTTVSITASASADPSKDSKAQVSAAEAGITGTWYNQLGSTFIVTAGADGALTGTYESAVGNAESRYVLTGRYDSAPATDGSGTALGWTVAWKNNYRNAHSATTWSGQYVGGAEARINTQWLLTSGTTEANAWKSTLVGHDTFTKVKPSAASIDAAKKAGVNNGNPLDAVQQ
SMILES,composite z-score [1],composite z-score [2],composite z-score [3],composite z-score [4],composite z-score [5],composite z-score [6],z-score [7],composite z-score (Lefty1),composite z-score [8],z-score [9],composite z-score [10],z-score [11],z-score [12],z-score [13],composite z-score [14],composite z-score [15],composite z-score (Torsin-1A (Homo sapiens) [16]),composite z-score (Torsin-1A (Homo sapiens) [17]),composite z-score [18]
COCCOC(=O)N1C(=O)[C@@]2(c3cc(C#CCNC(N)=O)ccc31)[C@H](c1ccc(OCCO)cc1)N1[C@H](c3ccccc3)[C@H](c3ccccc3)OC(=O)[C@H]1[C@@H]2C(=O)N1CCCCCCC1,-0.347,0.718,0.422,0.355,1.35,0.117,-0.99,0.854,0.884,-1.45 (inactive),0.148,-2.36 (inactive),-0.0566 (inactive),-1.91 (inactive),0.34,0.325,0.0499,0.576,0.932
CO[C@@H]1COC(=O)[C@H](C)NC(=O)CC=C[C@@H](C)[C@H](NS(=O)(=O)c2ccc(C)cc2)COC(=O)CC=C[C@@H]1C,0.373,0.0643,-0.181,-0.412,-0.268,0.0544,1.43,-0.0101,-0.872,-1.11 (inactive),0.0543,0.189 (inactive),-0.0234 (inactive),-0.445 (inactive),-0.193,-0.145,0.56,0.252,0.0208
C=C(COC)/C(=C/C[C@H](OC(C)=O)c1ccc(OCCO)cc1)c1cnc2ccccc2c1,-0.418,1.14,0.771,0.333,1.4,0.813,1.8,1.27,1.23,-1.81 (inactive),0.248,-0.843 (inactive),7.3 (inactive),-0.862 (inactive),0.864,0.0082,0.654,-0.0171,1.99
COc1ccc([Si](C)(C)[C@H]2[C@H](CCO)O[C@@]3(C(=O)N(Cc4ccccc4)c4ccc(N5C(=O)c6cccc7cccc5c67)cc43)[C@@H]2C)cc1,1.38,-0.333,0.209,-0.603,-0.357,-0.751,2.33,-0.297,0.641,-1.84 (inactive),-0.234,-5.81 (inactive),4.04 (inactive),-1.36 (inactive),-0.3,-0.0791,-0.144,0.0743,0.145
CC(C)CNC(=O)[C@@]1(C)c2ccccc2C(=O)N(Cc2ccc(OC(F)(F)F)cc2)[C@H]1c1ccc(CO)cc1,0.206,0.325,-0.0752,-0.0439,-0.27,0.192,0.209,-1.43,-0.0416,-1.22 (inactive),0.12,-1.65 (inactive),0.0279 (inactive),-0.569 (inactive),-1.12,-0.128,-0.0233,0.316,-0.406
CN1CCC(CCCO)=CC1C1CC1 (centres undefined),0.346,-0.256,-0.233,-0.146,0.803,0.923,0.949,1.12,-0.59,-0.703 (inactive),0.0651,-3.2 (inactive),-0.131 (inactive),-1.36 (inactive),-0.0672,-0.202,0.759,0.0677,1.23
C[C@H]1COC(=O)[C@H](Cc2ccccc2)NC(=O)[C@@H](C)COC(=O)[C@H](Cc2ccccc2)NC1=O,1.46,1.12,0.327,0.194,0.593,0.635,1.04,1.03,0.523,-0.443 (inactive),0.226,-2.12 (inactive),2.52 (inactive),-0.837 (inactive),1.65,-0.0523,1.18,0.654,1.13
C=CCc1cccc([C@@H]2[C@@H](C)CC[C@H]3C(=O)N4[C@H](c5cccc(CC=C)c5)[C@@H](C)CC[C@H]4C(=O)N23)c1,0.22,1.09,0.19,0.991,1.28,0.704,3.36,0.644,0.846,-0.744 (inactive),0.205,-3.75 (inactive),3.64 (inactive),-0.353 (inactive),0.898,0.0968,0.392,0.203,0.946
CC(C)(C)OC(=O)CC[C@@]1(C(=O)NCc2ccccc2)N=C(c2ccc(OCCCO)cc2)O[C@@H]1c1ccccc1,2.76,1.25,1.18,0.966,1.16,0.244,0.614,0.353,1.53,-1.54 (inactive),0.337,-4.58 (inactive),0.573 (inactive),-2.42 (inactive),1.41,0.346,0.461,1.04,-0.282
CCC(=O)[C@]12O[C@@]3([C@@H]4C(=O)OCC[C@@H]41)N(CC)C(C)=C(C(=O)OC)[C@@H](c1ccccc1)N3C2=O,1.41,-1.67,0.335,-0.62,0.754,0.111,-0.404,0.373,-0.0702,-0.533 (inactive),-0.0488,-3.62 (inactive),-0.0708 (inactive),-1.58 (inactive),-0.194,-0.283,-0.0028,-0.063,1.92
O=C(O)[C@@H]1Cc2c([nH]c3ccccc23)[C@@H](c2ccccc2)N1,0.247,0.299,0.948,0.651,0.607,0.197,0.375,0.244,0.0252,-0.0866 (inactive),0.019,-0.691 (inactive),0.109 (inactive),-1.69 (inactive),0.29,-0.164,0.589,0.409,0.371
